Test systems include RPMI-8226 leukemia; OVCAR-8 ovarian; OVCAR-5 ovarian; OVCAR-4 ovarian; SK-OV-3 ovarian; IGROV1 ovarian; OVCAR-3 ovarian; HS 578T breast; NCI/ADR-RES ovarian; T-47D breast.
Assay in all cases: NCI-60 one-dose screen, 48 h (100 = growth as untreated, 0 = no growth, -100 = all killed)
What all share (details): 10 µM unless noted

About 83,000 compounds went through this panel and 20% of them were active in at least one assay; those are over-represented in the sample as a whole.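 Note: values are percent growth. 100 is the growth of untreated cells, values between 100 and 0 indicate rising inhibition; between -100 and 0 indicates cell death.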 Values without a mark were called inactive. Calls of active or inactive are those of the source. Rule for the calls: active = growth percent below 10; inactive = the rest.

For the compound `Cc1nc(C)c(C)nc1C`, the growth is 104% with RPMI-8226 leukemia; 91.8% in the assay with OVCAR-8 ovarian; 115% in the assay with OVCAR-5 ovarian; 114% in the assay on OVCAR-4 ovarian; 96.5% with SK-OV-3 ovarian; 108% with IGROV1 ovarian. In addition, the growth in the assay with OVCAR-3 ovarian is 109%; in the assay with HS 578T breast it was 85.6%; with NCI/ADR-RES ovarian, 109%; in the assay on T-47D breast it was 92.5%.
With `c1cc(CNC23CC4CC(CC(C4)C2)C3)cc(C[N+](Cc2cccc(CNC34CC5CC(CC(C5)C3)C4)c2)(Cc2cccc(CNC34CC5CC(CC(C5)C3)C4)c2)Cc2cccc(CNC34CC5CC(CC(C5)C3)C4)c2)c1` (stereo not given), the growth with RPMI-8226 leukemia is -11.6% [42 µM] (active); in the assay with OVCAR-8 ovarian it was 7.24% [42 µM] (active); in the assay on OVCAR-5 ovarian, 7.78% [42 µM] (active); in the assay on OVCAR-4 ovarian it was 29.5% [42 µM]; with SK-OV-3 ovarian, 61.9% [42 µM]; in the assay on IGROV1 ovarian it was 10.9% [42 µM]. Besides, the growth with OVCAR-3 ovarian is -26.9% [42 µM] (active); in the assay with HS 578T breast, 58.2% [42 µM]; with NCI/ADR-RES ovarian, 21.5% [42 µM]; in the assay with T-47D breast it was 24% [42 µM].
As for `O=C1NC(c2ccc(F)cc2)N=C2C(c3ccccc3)=NOC12` (stereo not given), the growth is 107% in the assay with RPMI-8226 leukemia; 106% in the assay with OVCAR-8 ovarian; 108% with OVCAR-5 ovarian; 105% in the assay with OVCAR-4 ovarian; 106% in the assay with SK-OV-3 ovarian; 108% in the assay with IGROV1 ovarian. Moreover, the growth was 109% in the assay on OVCAR-3 ovarian, 106% with HS 578T breast, 112% with NCI/ADR-RES ovarian and 104% in the assay with T-47D breast.
For `COC(=O)/C=C1\SC(=Nc2cccc(OC)c2)N(CCc2c[nH]c3ccccc23)C1=O`, the growth in the assay with RPMI-8226 leukemia was 19.6%; in the assay on OVCAR-8 ovarian, 52.3%; in the assay on OVCAR-5 ovarian it was 96%; in the assay on OVCAR-4 ovarian it was 69.7%; in the assay on SK-OV-3 ovarian it was 72.4%; in the assay on IGROV1 ovarian, 71.7%. The growth with OVCAR-3 ovarian is 57%; in the assay with HS 578T breast it was 81%; in the assay with NCI/ADR-RES ovarian, 62.9%; with T-47D breast it was 46.1%.
Turning to `C#C[C@@]1(O)[C@@H](CO)O[C@@H](n2cc(Cl)c3c(N)ncnc32)[C@@H]1O`, the growth is -5.63% (active) with RPMI-8226 leukemia; -23% (active) in the assay with OVCAR-8 ovarian; 16.1% in the assay on OVCAR-5 ovarian; -4.32% (active) in the assay with OVCAR-4 ovarian; -10.3% (active) with SK-OV-3 ovarian; -17.5% (active) in the assay with IGROV1 ovarian. Also, the growth in the assay on OVCAR-3 ovarian is -10.1% (active); in the assay on HS 578T breast it was 5.45% (active); with NCI/ADR-RES ovarian it was -1.89% (active); in the assay with T-47D breast it was -12.9% (active).
For `Nc1cccc(C(=O)Nc2ccc3c(O)c(N=Nc4ccc(N=Nc5ccc(S(=O)(=O)O)cc5)cc4)c(S(=O)(=O)O)cc3c2)c1`, the growth was 98.2% with RPMI-8226 leukemia; 107% in the assay on OVCAR-8 ovarian; 109% with OVCAR-5 ovarian; 94.3% in the assay with OVCAR-4 ovarian; 101% with SK-OV-3 ovarian; 97.8% in the assay on IGROV1 ovarian. The growth was 102% with OVCAR-3 ovarian, 103% in the assay with HS 578T breast, 112% with NCI/ADR-RES ovarian and 83.8% with T-47D breast.
Take `COc1cc(C(=O)N2CCN(c3ccccc3OC)CC2)c(NC(=O)c2cnccn2)cc1OCc1ccccc1`: the growth was 65.9% in the assay with RPMI-8226 leukemia; 91.1% with OVCAR-8 ovarian; 90.8% with OVCAR-5 ovarian; 79% with OVCAR-4 ovarian; 90.2% in the assay with SK-OV-3 ovarian; 63.9% in the assay on IGROV1 ovarian. In addition, the growth in the assay with OVCAR-3 ovarian was 92.7%; with HS 578T breast it was 103%; in the assay on NCI/ADR-RES ovarian, 78.9%; in the assay with T-47D breast, 66.8%.
`Cc1ccccc1NC(=O)c1sc2nc(C)c(C(C)O)cc2c1N` (stereo not given): the growth was 64.1% in the assay on RPMI-8226 leukemia; 58.1% in the assay with OVCAR-8 ovarian; 87.8% with OVCAR-5 ovarian; 92.9% in the assay on OVCAR-4 ovarian; 47.5% in the assay on SK-OV-3 ovarian; 57.6% with IGROV1 ovarian. Moreover, the growth was 27.8% in the assay on OVCAR-3 ovarian, 53.3% in the assay on HS 578T breast, 29.4% with NCI/ADR-RES ovarian and 54% in the assay on T-47D breast.
On to `Cc1ccc(C2CC(c3ccc(Nc4nc(NCCO)nc(NCCO)n4)cc3)=NN2c2ccc(Cl)cc2)cc1` (stereo not given), for which the growth in the assay on RPMI-8226 leukemia is 47.5%; with OVCAR-8 ovarian, 66%; in the assay with OVCAR-5 ovarian, 99%; in the assay on OVCAR-4 ovarian, 63.9%; with SK-OV-3 ovarian, 98.6%; with IGROV1 ovarian it was 82.6%. The growth in the assay with OVCAR-3 ovarian was 45.7%; with HS 578T breast it was 72.8%; with NCI/ADR-RES ovarian, 80.4%; with T-47D breast, 53.1%.
Turning to `COc1cc(C2=N/C(=C\c3cc4ccccc4nc3Oc3ccccc3)C(=O)N2C(=N)N)cc(OC)c1OC`, the growth is 86.1% in the assay with RPMI-8226 leukemia; 33.2% in the assay on OVCAR-8 ovarian; 80.7% in the assay on OVCAR-5 ovarian; 24.3% in the assay with OVCAR-4 ovarian; 44.2% in the assay on SK-OV-3 ovarian; 82.1% in the assay on IGROV1 ovarian. Also, the growth with OVCAR-3 ovarian was 76.7%; with HS 578T breast, 33.7%; in the assay with NCI/ADR-RES ovarian it was 52.6%; in the assay on T-47D breast, 49%.
Consider `C=C1C(=O)O[C@H]2[C@H]1CC/C(COC(=O)NCc1nc3ccccc3[nH]1)=C\CC[C@@]1(C)O[C@@H]21`, for which the growth in the assay on RPMI-8226 leukemia is 34.7%; with OVCAR-8 ovarian it was 93.6%; with OVCAR-5 ovarian, 130%; in the assay with OVCAR-4 ovarian, 82.7%; in the assay with SK-OV-3 ovarian, 101%; in the assay on IGROV1 ovarian, 62.7%. In addition, the growth with OVCAR-3 ovarian is 22%; with HS 578T breast, 102%; with NCI/ADR-RES ovarian, 99.4%; with T-47D breast, 43.4%.
With `c1ccc(-c2n(Cc3ccc4ccccc4n3)cc[n+]2Cc2ccc3ccccc3c2)cc1`, the growth is -2.59% (active) in the assay with RPMI-8226 leukemia; 3.17% (active) in the assay with OVCAR-8 ovarian; 22% in the assay with OVCAR-5 ovarian; 14.3% with OVCAR-4 ovarian; -12.4% (active) in the assay on SK-OV-3 ovarian; -15.4% (active) in the assay on IGROV1 ovarian. For the same compound, the growth in the assay with OVCAR-3 ovarian was 6.21% (active); in the assay on HS 578T breast it was 15.1%; in the assay on NCI/ADR-RES ovarian, 96%; in the assay with T-47D breast, -14.7% (active).
In the case of `CC1(C)CC[C@]2(c3nnc(-c4ccncc4)o3)CC[C@]3(C)C(=CC[C@@H]4[C@@]5(C)CCC(=O)C(C)(C)[C@@H]5CC[C@]43C)[C@@H]2C1`, the growth in the assay on RPMI-8226 leukemia is 62.4%; in the assay with OVCAR-8 ovarian it was 81.1%; with OVCAR-5 ovarian it was 99.9%; in the assay with OVCAR-4 ovarian, 89.2%; in the assay on SK-OV-3 ovarian it was 104%; in the assay on IGROV1 ovarian, 93.2%. The growth was 80.8% in the assay with OVCAR-3 ovarian, 98.6% in the assay on HS 578T breast, 97.2% in the assay with NCI/ADR-RES ovarian and 65.9% with T-47D breast.

(Values after PubChem BioAssay (NCI).)
